Experiment [1] deals with CCAAT/enhancer-binding protein beta (Homo sapiens) (UniProt P17676). The experiment in a line: ATG_C_EBP_CIS: Attagene CIS-FACTORIAL HepG2 Assay for human CCAAT/Enhancer Binding Protein (C/EBP) beta (AID 2282927). The settings on record: HepG2 Attagene cis-factorial transcription factor reporter; actives raise or lower the signal. The method, boiled down:
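HepG2 transiently transfected with multiplexed reporter units under cis-regulatory promoters reporting endogenous C/EBPb activity. After 24 h exposure, reporter mRNA assayed by RT-PCR, fluorescent labelling, HpaI digestion and capillary electrophoresis; bidirectional fitting versus DMSO.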

Experiment [2] is described as follows: ATG_DR4_LXR_CIS: Attagene CIS-FACTORIAL HepG2 Assay for human Liver X Receptor (LXR), DR4 submotif (AID 2282929). The following applies: HepG2 Attagene DR4 cis-reporter, mRNA transcription; actives raise or lower the signal. The method, boiled down: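 Total RNA from 24 h-treated, MRTU-transfected HepG2 cells underwent reverse transcription, PCR, fluorescent primer extension and restriction digestion before capillary electrophoresis. Both increases and decreases in reporter signal were fitted against DMSO.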

The nature of experiment [3]: ATG_AP_2_CIS: Attagene CIS-FACTORIAL HepG2 Assay for human Activator Protein 2 (AP-2) (AID 2282932). The settings on record: HepG2 AP-2 cis-reporter, Attagene transcription factor profiling; actives raise or lower the signal. The method, boiled down: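 Liver-derived HepG2 line, cis-reporter system measuring endogenous factors; 24 h dosing; reporter mRNA detected by fluorescent RT-PCR and capillary electrophoresis.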

In experiment [4] the target is Transcription factor E2F1 (Homo sapiens) (UniProt Q01094). Put plainly: ATG_E2F_CIS: Attagene CIS-FACTORIAL HepG2 Assay for human E2F Transcription Factor 1 (AID 2282935). The settings on record: HepG2 Attagene cis-reporter, E2F reporter RNA transcripts; actives raise or lower the signal. The method, boiled down: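 Liver-derived HepG2 cells expressing transfected promoter-driven reporter units received test chemical for 24 hours. Signal gains or losses were fitted bidirectionally against DMSO.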

The nature of experiment [5]: ATG_E_Box_CIS: Attagene CIS-FACTORIAL HepG2 Assay for human Enhancer Box (E-box) (AID 2282936). The settings on record: HepG2 E-box cis-reporter transcription, actives raise or lower the signal. In outline:
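In this cell-based setup, HepG2 cells bearing transfected promoter-driven reporter units were exposed to chemicals for 24 h; reporter transcripts were amplified, 6-FAM-labelled, cut with HpaI and sized by capillary electrophoresis.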

Experiment [6] is described as follows: ATG_M_19_CIS: Attagene CIS-FACTORIAL HepG2 Assay for M19 Transcription Factor (Internal Marker) (AID 2282939). The settings on record: HepG2 Attagene CIS-FACTORIAL M19 internal marker reporter; actives raise or lower the signal. The method, boiled down: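 Chemical-treated HepG2 (24 h) with MRTU constructs; reporter transcripts detected by fluorescent RT-PCR fragment analysis on capillary electrophoresis. Internal background marker, DMSO as baseline.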

Experiment [7] can be described thus: ATG_GLI_CIS: Attagene CIS-FACTORIAL HepG2 Assay for human Zinc Finger Protein GLI1 (AID 2282945). The following applies: HepG2, Attagene cis-factorial reporter mRNA, GLI element; actives raise or lower the signal. In outline:
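Transiently transfected HepG2 cells report endogenous transcription factor activity via cis-element-driven reporter units. After 24 h compound exposure, reporter mRNA was measured by RT-PCR with capillary electrophoresis; bidirectional fitting against DMSO baseline.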

A short description of experiment [8]: ATG_ISRE_CIS: Attagene CIS-FACTORIAL HepG2 Assay for human Interferon Regulatory Factor 1 (IRF1) binding to an Interferon-Stimulated Response Element (ISRE) (AID 2282948). The following applies: HepG2 ISRE cis-reporter (Attagene), mRNA transcription readout; actives raise or lower the signal. In outline: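 Endogenous transcription factor activity read as reporter transcript abundance via RT-PCR and capillary electrophoresis. HepG2 cells transiently transfected, 24 h chemical exposure. Gain or loss fitted against DMSO baseline.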

Experiment [9] can be described thus: ATG_M_32_CIS: Attagene CIS-FACTORIAL HepG2 Assay for M32 Transcription Factor (Internal Marker) (AID 2282949).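 Also: background control marker of the multiplexed CIS panel rather than a real target.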 The settings on record: HepG2 Attagene cis-factorial M32 reporter, mRNA; actives raise or lower the signal. In outline:
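HepG2 transfectants (cis-regulated reporter transcription units) dosed 24 h. Reporter mRNA by RT-PCR plus CE, analysed as gain or loss relative to DMSO.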

Experiment [10] can be described thus: ATG_PXRE_CIS: Attagene CIS-FACTORIAL HepG2 Assay for human Pregnane X Receptor Element (PXRE) (AID 2282957). The following applies: HepG2 Attagene CIS-FACTORIAL PXRE reporter, mRNA; actives raise or lower the signal. The method, boiled down: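 Bidirectional activity, baselined to DMSO, derived from reporter mRNA fluorescence (RT-PCR plus capillary electrophoresis) in HepG2 cells bearing cis-promoter reporter units, 24 h exposure.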

Experiment [11] in a line: ATG_Sox_CIS: Attagene CIS-FACTORIAL HepG2 Assay for human SRY-box transcription factor (SOX) (AID 2282960). The settings on record: HepG2 Attagene cis-factorial SOX reporter, mRNA; actives raise or lower the signal. The method, boiled down:
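HepG2, cis reporter units, 24 h exposure. Reporter mRNA: RT-PCR → FAM labelling → HpaI → CE fluorescence. Bidirectional fit vs DMSO.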

Experiment [12] has as its target Transcription factor Sp1 (Homo sapiens) (UniProt P08047). The experiment in a line: ATG_Sp1_CIS: Attagene CIS-FACTORIAL HepG2 Assay for human Specificity Protein 1 (Sp1) (AID 2282961). The settings on record: HepG2 Sp1 cis-reporter transcription, actives raise or lower the signal. The method, boiled down: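 Liver-derived HepG2 cells, cis-element reporter library, 24 h treatment; RNA isolated, cDNA amplified with reporter-specific primers, FAM-labeled fragments sized on capillary analyzer. DMSO baseline, bidirectional curve fit.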

Experiment [13] has as its target Signal transducer and activator of transcription 3 (Homo sapiens) (UniProt P40763). Put plainly: ATG_STAT3_CIS: Attagene CIS-FACTORIAL HepG2 Assay for human Signal Transducer and Activator of Transcription 3 (STAT3) (AID 2282963). The settings on record: HepG2, Attagene cis-factorial STAT3 reporter transcription; actives raise or lower the signal. In outline:
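Fluorescence intensity of 6-FAM-labelled reporter fragments, separated by capillary electrophoresis after RT-PCR, gave the signal. Cells were HepG2 transfected with cis-element reporter units and treated 24 h; fitting was bidirectional relative to DMSO.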

The nature of experiment [14]: ATG_TA_CIS: Attagene CIS-FACTORIAL HepG2 Assay for human TA Basal Promoter (AID 2282964). The settings on record: HepG2 Attagene CIS-factorial TA basal promoter reporter; actives raise or lower the signal. The method, boiled down:
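Background internal-marker endpoint from a 52-component HepG2 cis-reporter panel. Cells treated 24 h; reporter transcripts quantified via RT-PCR and CE fluorescence against DMSO baseline.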

A short description of experiment [15]: ATG_TCF_b_cat_CIS: Attagene CIS-FACTORIAL HepG2 Assay for human T-Cell-Factor with beta-catenin (TCF/b-cat) (AID 2282965). The settings on record: HepG2 TCF/beta-catenin cis-reporter transcription, actives raise or lower the signal. In outline:
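HepG2 cells transiently transfected with cis-promoter-driven multiplexed reporter units; reporter mRNA measured 24 h after dosing by RT-PCR, FAM labelling, HpaI digestion and capillary electrophoresis. Bidirectional fitting relative to DMSO baseline.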

A short description of experiment [16]: ATG_TAL_CIS: Attagene CIS-FACTORIAL HepG2 Assay for human TAL Basal Promoter (AID 2282966).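 Also: background control endpoint measuring basal TAL promoter reporter mRNA not a specific factor.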 The following applies: HepG2 Attagene cis-factorial TAL promoter reporter; actives raise or lower the signal. In outline: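 Human hepatoma HepG2 cells, transfected with promoter-regulated reporter units, were treated 24 h. Reporter transcript levels, measured through RT-PCR and capillary electrophoresis, were fitted for gain or loss relative to DMSO.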

Experiment [17] addresses X-box-binding protein 1 (Homo sapiens) (UniProt P17861). The experiment in a line: ATG_Xbp1_CIS: Attagene CIS-FACTORIAL HepG2 Assay for human X-box Binding Protein 1 (XBP1) (AID 2282972). The following applies: HepG2 XBP1 cis-element reporter, Attagene multiplex; actives raise or lower the signal. In outline: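 Reporter transcripts were quantified by RT-PCR with fluorescent primer extension and capillary electrophoresis after 24 h chemical exposure. Cells: transiently transfected HepG2 carrying cis-regulated reporter constructs; data fitted bidirectionally relative to DMSO.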

The target in experiment [18] is Transcriptional activator Myb (Homo sapiens) (UniProt P10242). The experiment in a line: ATG_Myb_CIS: Attagene CIS-FACTORIAL HepG2 Assay for human Myeloblastosis (Myb) Proto-Oncogene Transcription Factor (AID 2282986). The settings on record: HepG2 Attagene CIS-FACTORIAL Myb reporter transcription; actives raise or lower the signal. The method, boiled down:
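After 24 h of compound dosing, total RNA from transfected HepG2 cells is reverse-transcribed and the reporter sequences amplified, labeled and separated by capillary electrophoresis. Values come from bidirectional fitting against DMSO.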

The target in experiment [19] is Myc proto-oncogene protein (Homo sapiens) (UniProt P01106). The experiment in a line: ATG_Myc_CIS: Attagene CIS-FACTORIAL HepG2 Assay for human Myelocytomatosis (Myc) Proto-Oncogene Transcription Factor (AID 2282990). The settings on record: HepG2, Attagene cis-reporter transcription factor activity; actives raise or lower the signal. In outline:
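Transiently transfected HepG2 cells bearing cis-promoter reporter units for endogenous transcription factors; 24 h exposure. Reporter mRNA measured by RT-PCR, 6-FAM primer extension, HpaI cut and capillary electrophoresis; bidirectional fit relative to DMSO.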

A short description of experiment [20]: ATG_Oct_MLP_CIS: Attagene CIS-FACTORIAL HepG2 Assay for human Octamer-Binding Transcription Factor (Oct) (AID 2282993). The settings on record: HepG2 Attagene cis-factorial Oct reporter, mRNA; actives raise or lower the signal. In outline: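 Using HepG2 cells bearing transfected cis-reporter constructs, mRNA induction was read after 24 h by fluorescent RT-PCR and capillary electrophoresis, with DMSO defining baseline for gain- or loss-of-signal fits.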

Here are results for four compounds from PubChem BioAssay (EPA / NIEHS).

Active and inactive are the calls of the source. The calls were made as follows: active = hit-call score of the fitted dose curve at least 0.9, where 1 is the maximum; inactive = score below 0.9.

What is called AC50 is the concentration at which the activity in the assay is half-maximal.

X-box-binding protein 1 (Homo sapiens), sequence (P17861 whole entry, looked up): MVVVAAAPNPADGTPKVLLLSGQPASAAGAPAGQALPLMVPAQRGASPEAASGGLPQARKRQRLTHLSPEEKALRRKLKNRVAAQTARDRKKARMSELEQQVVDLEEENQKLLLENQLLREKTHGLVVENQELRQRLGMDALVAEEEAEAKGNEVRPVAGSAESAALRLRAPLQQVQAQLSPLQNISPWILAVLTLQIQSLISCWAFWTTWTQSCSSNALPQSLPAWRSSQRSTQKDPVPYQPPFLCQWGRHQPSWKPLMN
Transcription factor Sp1 (Homo sapiens), sequence (P08047 whole entry, looked up, the tested form may be a part): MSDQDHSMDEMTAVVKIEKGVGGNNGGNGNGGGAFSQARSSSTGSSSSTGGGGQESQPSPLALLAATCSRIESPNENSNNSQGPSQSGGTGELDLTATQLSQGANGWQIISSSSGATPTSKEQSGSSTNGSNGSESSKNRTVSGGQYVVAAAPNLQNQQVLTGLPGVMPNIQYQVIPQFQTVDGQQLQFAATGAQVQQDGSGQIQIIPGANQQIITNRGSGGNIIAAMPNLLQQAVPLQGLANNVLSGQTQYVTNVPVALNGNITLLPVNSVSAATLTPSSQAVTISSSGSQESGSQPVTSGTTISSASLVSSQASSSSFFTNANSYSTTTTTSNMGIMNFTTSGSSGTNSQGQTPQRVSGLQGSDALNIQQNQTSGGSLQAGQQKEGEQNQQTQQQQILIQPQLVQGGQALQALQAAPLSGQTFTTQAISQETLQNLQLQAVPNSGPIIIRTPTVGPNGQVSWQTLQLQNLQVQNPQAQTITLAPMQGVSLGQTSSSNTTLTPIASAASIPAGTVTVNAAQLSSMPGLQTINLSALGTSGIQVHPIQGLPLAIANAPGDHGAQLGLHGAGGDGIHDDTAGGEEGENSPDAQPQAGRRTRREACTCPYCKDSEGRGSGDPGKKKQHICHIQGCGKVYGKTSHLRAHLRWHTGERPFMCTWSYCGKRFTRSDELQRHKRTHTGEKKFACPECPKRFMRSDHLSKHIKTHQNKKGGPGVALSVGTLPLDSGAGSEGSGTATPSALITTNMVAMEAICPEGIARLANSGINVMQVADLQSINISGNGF
Transcriptional activator Myb (Homo sapiens), sequence (P10242 whole entry, looked up): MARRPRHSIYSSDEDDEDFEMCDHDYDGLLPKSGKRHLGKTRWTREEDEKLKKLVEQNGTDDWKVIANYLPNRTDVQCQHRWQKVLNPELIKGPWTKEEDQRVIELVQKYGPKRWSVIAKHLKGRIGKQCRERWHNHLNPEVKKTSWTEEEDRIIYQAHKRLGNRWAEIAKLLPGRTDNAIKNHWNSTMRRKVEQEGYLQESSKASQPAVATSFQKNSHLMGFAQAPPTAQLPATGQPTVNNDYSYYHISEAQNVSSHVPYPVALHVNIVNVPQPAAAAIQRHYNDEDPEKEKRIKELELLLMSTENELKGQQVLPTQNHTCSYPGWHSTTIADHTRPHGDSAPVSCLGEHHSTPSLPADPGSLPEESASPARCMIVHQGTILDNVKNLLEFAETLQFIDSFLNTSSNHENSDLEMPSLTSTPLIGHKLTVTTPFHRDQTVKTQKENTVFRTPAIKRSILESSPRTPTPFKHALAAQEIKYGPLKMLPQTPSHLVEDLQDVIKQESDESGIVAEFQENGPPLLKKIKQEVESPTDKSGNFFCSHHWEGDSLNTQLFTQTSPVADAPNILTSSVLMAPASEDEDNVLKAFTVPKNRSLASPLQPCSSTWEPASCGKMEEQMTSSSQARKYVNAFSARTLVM
Myc proto-oncogene protein (Homo sapiens), sequence (P01106 whole entry, looked up): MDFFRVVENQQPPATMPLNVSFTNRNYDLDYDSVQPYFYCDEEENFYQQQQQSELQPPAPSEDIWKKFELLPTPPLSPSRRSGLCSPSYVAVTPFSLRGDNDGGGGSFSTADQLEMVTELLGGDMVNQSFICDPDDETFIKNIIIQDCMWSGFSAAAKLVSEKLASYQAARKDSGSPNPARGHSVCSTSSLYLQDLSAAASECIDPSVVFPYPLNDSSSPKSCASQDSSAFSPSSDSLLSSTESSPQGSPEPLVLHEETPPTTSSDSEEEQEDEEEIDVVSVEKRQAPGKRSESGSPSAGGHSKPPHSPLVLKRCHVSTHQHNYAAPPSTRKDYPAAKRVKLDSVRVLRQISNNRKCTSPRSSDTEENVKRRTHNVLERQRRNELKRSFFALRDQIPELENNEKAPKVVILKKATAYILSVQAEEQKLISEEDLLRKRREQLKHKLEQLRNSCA
Signal transducer and activator of transcription 3 (Homo sapiens), sequence (P40763 whole entry, looked up, the tested form may be a part): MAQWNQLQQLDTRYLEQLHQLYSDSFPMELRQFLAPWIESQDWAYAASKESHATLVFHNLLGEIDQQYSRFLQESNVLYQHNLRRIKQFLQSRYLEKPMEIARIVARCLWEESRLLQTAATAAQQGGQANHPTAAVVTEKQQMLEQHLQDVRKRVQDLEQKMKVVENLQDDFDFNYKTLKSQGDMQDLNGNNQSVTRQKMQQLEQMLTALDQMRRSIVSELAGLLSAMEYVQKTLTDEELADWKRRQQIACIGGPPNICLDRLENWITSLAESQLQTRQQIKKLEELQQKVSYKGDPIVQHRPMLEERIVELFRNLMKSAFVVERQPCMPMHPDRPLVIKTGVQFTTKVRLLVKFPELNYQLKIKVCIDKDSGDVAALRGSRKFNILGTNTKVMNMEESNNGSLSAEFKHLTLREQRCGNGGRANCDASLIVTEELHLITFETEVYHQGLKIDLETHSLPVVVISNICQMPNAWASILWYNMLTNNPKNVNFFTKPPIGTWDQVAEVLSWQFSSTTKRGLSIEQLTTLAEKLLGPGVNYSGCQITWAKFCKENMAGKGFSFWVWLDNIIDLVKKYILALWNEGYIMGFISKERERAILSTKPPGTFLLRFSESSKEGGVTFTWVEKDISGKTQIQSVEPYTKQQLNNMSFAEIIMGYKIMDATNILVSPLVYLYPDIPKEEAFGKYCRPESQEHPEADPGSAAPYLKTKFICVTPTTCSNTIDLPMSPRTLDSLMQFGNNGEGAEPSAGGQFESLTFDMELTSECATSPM
CCAAT/enhancer-binding protein beta (Homo sapiens), sequence (P17676 whole entry, looked up): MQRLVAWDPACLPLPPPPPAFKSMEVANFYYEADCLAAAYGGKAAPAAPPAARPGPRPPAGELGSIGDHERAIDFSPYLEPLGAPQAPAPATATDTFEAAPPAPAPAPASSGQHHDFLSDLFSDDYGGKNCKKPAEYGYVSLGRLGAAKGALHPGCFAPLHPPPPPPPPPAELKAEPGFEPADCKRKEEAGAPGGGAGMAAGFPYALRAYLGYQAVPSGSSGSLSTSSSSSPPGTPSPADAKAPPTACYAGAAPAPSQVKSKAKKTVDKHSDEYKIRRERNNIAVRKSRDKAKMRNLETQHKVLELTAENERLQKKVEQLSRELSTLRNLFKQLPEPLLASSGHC
Transcription factor E2F1 (Homo sapiens), sequence (Q01094 whole entry, looked up): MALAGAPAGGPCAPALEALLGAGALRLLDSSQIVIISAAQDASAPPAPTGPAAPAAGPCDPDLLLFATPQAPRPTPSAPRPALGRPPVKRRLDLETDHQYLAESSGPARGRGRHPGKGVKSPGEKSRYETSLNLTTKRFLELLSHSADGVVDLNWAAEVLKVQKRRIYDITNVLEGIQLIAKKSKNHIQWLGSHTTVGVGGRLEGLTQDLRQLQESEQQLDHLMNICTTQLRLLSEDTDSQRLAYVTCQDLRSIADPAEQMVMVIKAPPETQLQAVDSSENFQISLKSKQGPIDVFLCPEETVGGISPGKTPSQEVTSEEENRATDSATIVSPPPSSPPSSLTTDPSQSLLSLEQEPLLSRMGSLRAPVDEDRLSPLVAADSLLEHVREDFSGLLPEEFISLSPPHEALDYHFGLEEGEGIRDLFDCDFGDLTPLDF

Consider `CCOC(=O)N(C)N=O`, for which the outcome in [1], in experiment [2], in experiment [3], in experiment [4], in experiment [5] and in [6] was inactive. Further, the compound was classed as inactive in [7], in experiment [8], in [9], in experiment [11], in experiment [12] and in [13]. Also, the compound was classed as inactive in experiment [14], in experiment [15], in experiment [16], in experiment [17], in experiment [18] and in experiment [19]. The result in experiment [20] was inactive. Also, the AC50 in experiment [10] is 26.1 µM (active).
As for `O=C(NCNC(=O)NC1C(=O)NC(=O)N1CO)NC1C(=O)NC(=O)N1CO` (stereo not given), the outcome in [1], in [2], in experiment [3], in [4], in experiment [5] and in experiment [6] was inactive. The compound was called inactive in experiment [7], in [8], in experiment [9], in experiment [10], in [11] and in experiment [12]. Besides, the result in experiment [13], in experiment [14], in experiment [15], in experiment [16], in experiment [18] and in experiment [19] was inactive. Besides, the AC50 is 151 µM (active) in [17] and 157 µM (active) in experiment [20].
`CC(C)C(=O)Cl`: the result in experiment [1], in experiment [2], in experiment [3], in experiment [4], in [5] and in experiment [6] was inactive. For the same compound, the call in [7], in experiment [8], in [9], in experiment [10], in experiment [11] and in experiment [12] was inactive. In addition, the result in [13], in experiment [14], in experiment [15], in experiment [16], in experiment [17] and in experiment [18] was inactive. For the same compound, the compound was called inactive in [19] and in [20].
As for `CCC[N+](=O)[O-]`, the outcome in experiment [1], in [2], in experiment [3], in [4], in experiment [5] and in [6] was inactive. Further, the compound was called inactive in experiment [7], in experiment [8], in experiment [9], in experiment [10], in experiment [11] and in experiment [12]. In addition, the call in [13], in experiment [14], in experiment [15], in experiment [16], in experiment [17] and in experiment [18] was inactive. Moreover, the result in [19] and in [20] was inactive.
